Screening data from PubChem.
Rango complex inh: prevents formation of the Rango-importin beta complex | Rango CFP/YFP FRET sensor + importin beta, 45 min | 0.031% of 340,000 active | Potency, µM (top dose mostly 92.2 µM), without a hit: at the highest dose inhibition of complex formation | Q14974 | AID 540263;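 also: potency is read from the fitted curve at half-maximal effect; 0% = DMSO wells and 100% = buffer wells lacking importin beta; nearly all actives have a fitted effect of over 15% in size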
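FRET biosensor (snurportin 1 IBB flanked by EYFP and cerulean), 50 nM, with compound 5 min, then 0.125 microM importin beta in PBS, 1 mM DTT, 0.02% Tween-20, 0.1% BSA. CFP/YFP ratio read after 45 min at room temperature; pre-read flags interference.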
Rango release inh: prevents RanGTP from dissociating the Rango-importin beta complex | O95149+P62826 | Biochemical FRET Rango-importin beta, RanGTP-induced dissociation | Potency, µM (series often up to 46.1 µM), inactives show top-dose activity change, negative = inhibition | 0.071% of 340,000 active | AID 540253; also: potency is read from the fitted curve at half-maximal effect; % of control where 0% means no effect; nearly all actives have a fitted effect of over 45% in size
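Rango FRET biosensor (snurportin-1 IBB flanked by N-terminal EYFP and C-terminal CFP10) at 0.1 uM, with 0.25 uM importin beta in PBS, 1mM DTT, 0.02% Tween-20, 0.1% BSA. 0.6 uM Ran, 2mM GTP and 0.2 uM RCC1 were then added for 45 min at room temperature. Inhibition read as loss of FRET rise.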
D3 ag: activates the human D3 dopamine receptor; 0.58% of 410,000 active; P35462; AID 652048; max activation, %; D3R DiscoveRx beta-arrestin cells, luminescence, 90 min; in the data active = max activation above about 30%; also: 0% is about no effect
Target sequence (P35462 whole entry, looked up): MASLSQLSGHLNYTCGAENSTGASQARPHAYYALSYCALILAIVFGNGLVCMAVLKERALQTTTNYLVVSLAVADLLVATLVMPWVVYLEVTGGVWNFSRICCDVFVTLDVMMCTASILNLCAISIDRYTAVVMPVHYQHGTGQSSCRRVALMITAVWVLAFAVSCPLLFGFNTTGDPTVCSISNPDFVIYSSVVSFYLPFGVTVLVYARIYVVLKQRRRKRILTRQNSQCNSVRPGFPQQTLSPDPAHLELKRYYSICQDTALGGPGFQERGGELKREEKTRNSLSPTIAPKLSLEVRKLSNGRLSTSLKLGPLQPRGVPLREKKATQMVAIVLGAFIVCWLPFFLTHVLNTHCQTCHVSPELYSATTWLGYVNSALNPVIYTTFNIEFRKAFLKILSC
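Agonist mode: compounds and dopamine controls were applied to plated cells for 90 min at 37 degrees C after an overnight attachment at 1500 cells/well. Luminescent read-out followed 30 - 60 minutes at room temperature with DiscoveRx detection reagent.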
PTAP TSG101 blk: blocks PTAP/TSG101 interaction to inhibit HIV-1 budding; Q99816; Fluorescence polarization, FITC-PTAP peptide / Tsg101 binding; Potency, µM (top dose mostly 115 µM), for the others: at the top dose activity change, negative = inhibition, most hits filed as inhibitors; 340,000 tested, under 10 active; AID 493005; active = well fitted inhibition curve with a large enough effect in the main read-out, with a control signal flat, not every such curve was filed as active; inconclusive = small, poorly fitted or top-dose-only effect, or effect the other way, or a change in a side signal; inactive = no such curve, though single readings can be large or run the other way; also: potency is read from the fitted curve at half-maximal effect; % of control where 0% means no effect
Target sequence (Q99816 whole entry, looked up): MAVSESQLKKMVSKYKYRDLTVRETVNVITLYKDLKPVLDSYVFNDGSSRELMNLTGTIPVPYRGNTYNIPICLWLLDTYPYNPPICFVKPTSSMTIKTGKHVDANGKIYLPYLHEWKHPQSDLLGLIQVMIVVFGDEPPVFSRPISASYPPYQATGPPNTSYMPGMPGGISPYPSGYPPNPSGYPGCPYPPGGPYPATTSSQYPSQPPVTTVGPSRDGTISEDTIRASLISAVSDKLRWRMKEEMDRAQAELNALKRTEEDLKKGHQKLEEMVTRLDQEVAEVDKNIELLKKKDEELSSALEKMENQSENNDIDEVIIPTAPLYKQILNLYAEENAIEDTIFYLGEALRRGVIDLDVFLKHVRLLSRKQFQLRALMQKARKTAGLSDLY
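Tsg101 binding domain (10 uM final) was mixed with compound and a FITC-labeled PTAP peptide (50 nM final) in HEPES pH 7.5 buffer with NaCl, Tween 20, EDTA and TCEP; fluorescence polarization was read after 20 min at r.t.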
Mm-Cpn inhibitor: blocks the Methanococcus maripaludis chaperonin Mm-Cpn; purified Mm-Cpn ATPase, ADP Transcreener TR-FRET; Potency, µM (doses to about 76.9 µM), inactives show top-dose activity, negative = inhibition, hits mostly inhibitors; 0.031% of 330,000 active; AID 504842; active = well fitted inhibition curve with a large enough effect; inconclusive = small, poorly fitted or top-dose-only effect; also: potency is read from the fitted curve at half-maximal effect; % is scaled to controls: 0 for no effect and ±100 for the full control effect; nearly all actives have a fitted effect of over 80% in size
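Inhibition of chaperonin ATP hydrolysis is measured as reduced ADP production, detected by competitive TR-FRET in which signal falls with ADP. Final enzyme 25 nM and ATP 10 uM, reacted 30 min at 37°C.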
DRD3 antagonist: D3 dopamine receptor (human) antagonism | P35462 | D3R cells, DiscoveRx beta-arrestin luminescence, antagonist mode; stronger effect = lower value | max response, negative = inhibition, % | 2.5% of 360,000 active | AID 652054; in the data active = max response below about -50%; inconclusive = no clear call, values can overlap the other calls; also: % is scaled to controls: 0 for no effect and ±100 for the full control effect
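Cells plated overnight at 1500 cells/well, then exposed to library compounds with dopamine controls for 90 minutes at 37 degrees C. DiscoveRx reagent added for 30–60 minutes at room temperature; luminescence read, quantitative HTS format.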
* marks the source's active call; other numbers are inactive results; u = inconclusive; x = no result given; [ ] = remark or other dose. Sampled rows, rich in hits. Any-hit rate of the full collection: about 2.9%. Unless noted, calls follow the shape of the full dose curve.

SMILES | Rango complex inh | Rango release inh | D3 ag | PTAP TSG101 blk | Mm-Cpn inhibitor | DRD3 antagonist
C[C@H](CO)N1C[C@H](C)[C@@H](CN(C)C(=O)NC2CCCCC2)Oc2c(NS(=O)(=O)c3ccc(F)cc3)cccc2C1=O | -3.8% | -1.9% | 30.7* | 1.4% | 2.0% | -11.5
Cc1ccc(C)c(OCC(O)CN2CCC(C)CC2)c1C (stereo unspecified) | -2.1% | 0.6% | -13.9 | 0.0% | -1.2% | u
Oc1c(I)cc(Cl)c2cccnc12 | 6.3% | 1.2% | -92.8 | -12.5% | 0.3% | -71.2*
OC(COCc1ccc(Cl)cc1)CN1CCc2ccccc2C1 (stereo unspecified) | -2.8% | -1.7% | -10.5 | -3.1% | 0.8% | -71.9*
C[C@]12CC[C@@H]3c4ccc(O)cc4CC[C@H]3[C@@H]1CC[C@@H]2OP(=O)(O)O | x | x | -0.1 | x | x | x
COCCNC(=O)C1c2ccccc2C(=O)N(CCOC)C1c1ccc(F)cc1 (stereo unspecified) | -1.3% | -1.9% | 1.1 | -8.1% | 2.0% | 13.0
Cc1cccc(OCCCCNCc2ccccc2)c1 | 1.5% | 31.3% | -13.5 | -2.6% | -3.1% | u
COc1nccnc1NS(=O)(=O)c1ccc(NC(=S)NC(=O)c2cccc(F)c2)cc1 | 1.3% | -3.7% | -3.2 | -2.4% | 1.5% | -61.6*
CCS(=O)(=O)c1ncc(Cl)c(C(=O)Nc2ccccc2OC)n1 | -1.4% | 7.3% | -10.4 | -3.3% | -0.3% | -63.6*
COc1cccc(COC(=O)c2ccc(-c3nnn(Cc4ccccc4)n3)cc2)c1 | x | x | -6.4 | x | x | x
Cc1cccnc1C(NC(=O)C1CCN(CCCc2ccccc2)CC1)c1ccc(Cl)cc1 (stereo unspecified) | x | x | -16.1 | x | x | -77.8*
Cc1ccc2cc(CN(CCN3CCOCC3)C(=O)NCc3ccccc3)c(=O)[nH]c2c1C | 0.7% | -2.0% | 2.7 | -4.8% | -1.2% | -8.8
Cc1ccc(-c2cc3ncc4c(n3n2)-c2cc(Cl)ccc2OC4)cc1 | x | x | 2.2 | x | x | x
Cc1ccc(C(C)C)c(OCC(O)CNC2CCCC2)c1 (stereo unspecified) | 3.1% | -5.0% | -0.8 | 0.2% | 4.0% | -5.0
Cc1nc2ccccc2n1CC(=O)NCc1ccccc1 | -3.1% | 0.4% | -2.2 | x | -4.1% | -50.2*
O=C(Nc1ccc(Cl)cc1)Nc1nnc(-c2ccncc2)s1 | -2.5% | -7.6% | 48.6* | -1.2% | -0.3% | 27.3
C[C@H](CO)N1C[C@H](C)[C@@H](CN(C)S(=O)(=O)c2ccccc2)Oc2ccc(NS(=O)(=O)c3cn(C)cn3)cc2C1=O | 3.0% | -9.2% | -9.6 | -2.0% | -0.2% | -9.8
Cc1cccc(N2CCN(Cc3nc(-c4cccc(Cl)c4)oc3C)CC2)n1 | 0.1% | 7.3% | -12.4 | -1.0% | -5.0% | u
COc1ccc(CCNC(=O)c2cc(-c3cccs3)on2)cc1OC | -2.6% | 14.3% | 36.2* | -8.7% | 0.0% | 14.5
CC(=O)Nc1nnc(S(N)(=O)=O)s1 | -0.5% | -0.7% | 20.9 | -1.8% | -3.9% | 1.5
CC(=O)c1cccc(-c2ccc3c(=O)[nH]c(Nc4ccccc4)cc3c2)c1 | u | 11.6µM*[inhibitor] | 30.6* | -6.5% | x | 0.0
COc1ccccc1C(=O)N1CCN=C1c1ccccc1 | 0.6% | -1.0% | 34.4* | -10.1% | 2.3% | -9.4
COC(=O)CCN(C(=O)c1c(C)oc2ncnc(N3CCOCC3)c12)c1ccccc1 | x | x | -12.1 | x | x | x
CCc1nc2c(OCCC3CCCCC3)cccn2c1N(C)C(=O)c1cccs1 | x | x | -19.5 | x | x | -100.6*
Cc1ccc(S(=O)(=O)CCC(=O)Nc2ccc(OC(F)(F)F)cc2)cc1 | x | x | 3.4 | x | x | x
SMILES | Rango complex inh | Rango release inh | D3 ag | PTAP TSG101 blk | Mm-Cpn inhibitor | DRD3 antagonist
Cc1cccnc1C(NC(=O)C1CCN(CCOc2ccc(F)cc2)CC1)c1ccc(F)cc1 (stereo unspecified) | x | x | -15.1 | x | x | -71.4*
COc1ccccc1C(CNC(=O)c1cccc(S(=O)(=O)Nc2ccc(C)cc2)c1)N1CCCC1 (stereo unspecified) | 0.4% | 4.9% | -18.7 | 0.1% | 0.3% | -8.5
CN(Cc1ccccc1)C(c1ccnc2ccccc12)c1nnnn1-c1ccc2c(c1)OCCO2 (stereo unspecified) | x | x | 50.2* | x | x | -11.1
NC(N)=NS(=O)(=O)c1ccc(N)cc1 | 5.9% | 1.3% | -90.1 | 2.0% | 0.5% | -53.6*
COc1ccc(C2C=C(C)Nc3nc(SC)nn32)cc1 (stereo unspecified) | u | 18.4µM* | -0.5 | -3.8% | -3.2% | u
COc1ccc(NC(=O)CNS(=O)(=O)c2ccc(Cl)cc2)cc1OC | 1.6% | 11.3% | 0.9 | -1.4% | -0.4% | 60.4
COc1ccc(C(=O)OCC(=O)N2CCN(C(=O)c3ccco3)CC2)c(OC)c1OC | x | x | 6.6 | x | x | 12.4
O=C(CN1CCN(c2ccccn2)CC1)Nc1ccc(Cl)c(C(F)(F)F)c1 | -2.5% | 1.5% | 2.8 | -4.6% | -0.1% | -66.1*
Cn1cnnc1SCC(=O)Nc1ccccc1 | -3.8% | -6.1% | 10.2 | -1.7% | 0.7% | 22.3
Cn1c(CCNC(=O)c2ccc(Cl)c(Cl)c2)nnc1SCc1ccc(Cl)c(Cl)c1 | -2.1% | 1.1% | 0.3 | -2.0% | -1.4% | -53.2*
CCN(CC)C(=O)c1[nH]cnc1C(=O)Nc1ccon1 | 6.1% | -13.7% | 7.9 | -6.7% | 0.3% | 13.6
CCCCC/C=C\CCC(=O)N[C@H]1[C@H](Oc2c3cc4cc2Oc2ccc(cc2Cl)[C@@H](O[C@@H]2O[C@H](CO)[C@@H](O)[C@H](O)[C@H]2NC(C)=O)[C@@H]2NC(=O)[C@H](NC(=O)[C@@H]4NC(=O)[C@H]4NC(=O)[C@@H](Cc5ccc(c(Cl)c5)O3)NC(=O)[C@H](N)c3ccc(O)c(c3)Oc3cc(O)cc4c3)c3ccc(O)c(c3)-c3c(O[C@H]4O[C@H](CO)[C@@H](O)[C@H](O)[C@@H]4O)cc(O)cc3[C@@H](C(=O)O)NC2=O)O[C@H](CO)[C@@H](O)[C@@H]1O | x | x | -16.7 | x | x | x
O=C(COC(=O)c1cccc(C(F)(F)F)c1)NCc1ccccc1 | -4.5% | 15.1% | 2.3 | -0.1% | -0.3% | 12.0
COC(=O)c1ccc(/C=C/c2ccc3cccc(OC)c3n2)cc1 | u | u | 31.0* | -2.9% | -2.1% | 4.0
COc1ccccc1Cn1c(C)c(C(=O)NCc2ccc(C#N)cc2)sc1=O | x | x | -5.8 | x | x | -3.5
CC(=O)OCc1cc(-c2nn(C)c(=O)c3ccccc23)ccc1C | -7.7% | -1.7% | -1.6 | -6.1% | -1.5% | -5.3
